Sfp inh = qHTS Assay for Inhibitors of Bacillus subtilis Sfp phosphopantetheinyl transferase (PPTase) | 4'-phosphopantetheinyl transferase ffp (Bacillus subtilis), Q9F4F7 | Biochemical Sfp PPTase activity, qHTS | Potency, µM, without a hit: largest response in the series, negative = inhibition, usual class: inhibitors | 310,000 tested, 3.5% active;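 further: the enzyme is Sfp with the accession as filed and its product quenches rhodamine fluorescence; 0% = enzyme reaction without inhibitor and -100% = no enzyme wells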
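Reaction rates are the 30-min fluorescence difference (ex 525, em 598 nm) in wells containing 15 nM Sfp, 5 uM rhodamine-CoA and 12.5 uM BHQ-2-YbbR at pH 7.6 with 10 mM MgCl2.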
BAZ2B inh = qHTS Assay for Inhibitors of BAZ2B | AlphaScreen BAZ2B-H3K14Ac peptide displacement | Potency, µM (series often up to 114 µM), for the others: at the highest dose activity change, negative = inhibition, most hits filed as inhibitors | 360,000 tested, 4.4% active; further: on the % scale 0 is the no-effect control and ±100 the full control effect; nearly all actives have a fitted effect of over 60% in size
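BAZ2B (50 nM) with biotin-H3(5-23)K14Ac peptide (50 nM) in PBS pH 7.4, 0.01% Tween-20, preformed 30 min, then compound 30 min at room temperature; top concentration 110uM. AlphaScreen streptavidin donor/nickel chelate acceptor beads (10 ug/mL final), 20 min dark, signal read.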
G9a block = qHTS Assay for Inhibitors of Histone Lysine Methyltransferase G9a; Histone-lysine N-methyltransferase EHMT2 (Homo sapiens), Q96KQ7; 350,000 tested, 8.8% active; Potency, µM (doses to about 102 µM), without a hit: at the top dose activity, negative = inhibition, actives largely listed as inhibitors; G9a H3K9 monomethylation, AlphaScreen, 2 h; further: on the % scale 0 is the no-effect control and ±100 the full control effect; nearly all actives have a fitted effect of over 75% in size
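Methyltransferase reactions run at room temperature for 2 h (20 nM enzyme, 500 nM biotin-H3K9 peptide, 20 uM SAM) after a 15 min compound preincubation; product detected by AlphaScreen beads and anti-H3K9me1 antibody.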
HP1b binding inh = HTS for Inhibitors of HP1-beta Chromodomain Interactions with Methylated Histone Tails; Potency, µM (highest dose often 114 µM), without a hit: top-dose activity change, negative = inhibition, most hits filed as inhibitors; AlphaScreen HP1-beta / biotin-H3K9me3 peptide binding; 390,000 tested, 0.56% active; AID 540317, 2011; further: nearly all actives have a fitted effect of over 70% in size
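Compound inhibition of the preformed complex between 50 nM HP1-beta and 50 nM biotinylated H3K9me3 peptide was read by AlphaScreen. Buffer was PBS pH 7.4 with 0.01% Tween-20. Incubations ran 30 min at room temperature, with 10 ug/mL donor/acceptor beads.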
TDP1 block = qHTS Assay for Inhibitors of Tyrosyl-DNA Phosphodiesterase (TDP1). Tyrosyl-DNA phosphodiesterase 1 (Homo sapiens), Q9NUW8. recombinant TDP1, AlphaScreen DNA substrate cleavage. Potency, µM (series often up to 130 µM), for the others: top-dose activity change, negative = inhibition, actives largely listed as inhibitors. 350,000 tested, 0.28% active; further: on the % scale 0 is the no-effect control and ±100 the full control effect; nearly all actives have a fitted effect of over 40% in size
Target sequence (Q9NUW8 whole entry, looked up): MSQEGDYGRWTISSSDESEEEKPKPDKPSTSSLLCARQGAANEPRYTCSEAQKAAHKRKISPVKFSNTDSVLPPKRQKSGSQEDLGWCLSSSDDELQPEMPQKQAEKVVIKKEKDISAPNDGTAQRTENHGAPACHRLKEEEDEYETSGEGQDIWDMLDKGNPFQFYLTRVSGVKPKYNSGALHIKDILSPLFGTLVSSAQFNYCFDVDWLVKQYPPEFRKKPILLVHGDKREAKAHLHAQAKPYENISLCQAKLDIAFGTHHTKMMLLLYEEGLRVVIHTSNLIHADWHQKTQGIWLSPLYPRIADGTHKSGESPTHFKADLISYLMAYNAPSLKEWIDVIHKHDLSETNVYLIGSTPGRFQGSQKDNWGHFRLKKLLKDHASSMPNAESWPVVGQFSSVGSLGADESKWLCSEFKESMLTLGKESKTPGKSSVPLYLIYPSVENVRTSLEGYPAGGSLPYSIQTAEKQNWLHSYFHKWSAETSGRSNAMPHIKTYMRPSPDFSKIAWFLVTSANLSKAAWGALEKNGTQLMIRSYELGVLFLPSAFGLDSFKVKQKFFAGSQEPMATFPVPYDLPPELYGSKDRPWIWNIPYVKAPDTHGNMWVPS
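Compounds were preincubated with Tdp1 (1 nM final) for 15 min at room temperature before substrate (15 nM final) started a 5 min reaction; beads (10 ug/ml final) were then added for 10 min before AlphaScreen detection.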
JMJD2A Tudor = qHTS Assay for Inhibitors of JMJD2A-Tudor Domain; Potency, µM (doses to about 114 µM), for the others: at the top dose activity change, negative = inhibition, hits mostly inhibitors; AlphaScreen JMJD2A-Tudor / H3K4me3 peptide binding; Lysine-specific demethylase 4A (Homo sapiens), O75164; AID 504339, 2011; 390,000 tested, 4.4% active; further: on the % scale 0 is the no-effect control and ±100 the full control effect; nearly all actives have a fitted effect of over 50% in size
* marks the source's active call; other numbers are inactive results; [ ] = remark or other dose. Rows were chosen to be rich in hits. Some 12% of all compounds tested hit in one or more screens of this group. The call rests on the fitted dose curve; in most records, active means well fitted curve in the direction sought with a large enough effect; inconclusive means small, poorly fitted or top-dose-only effect, or another doubt; inactive means no such curve, though single readings can be large; an effect the other way counts as inactive or inconclusive. Potency means the concentration at half of the fitted maximal effect.

What do the screens show for `CCOC(=O)c1[nH]c(C)c(C(=O)N2CCc3c([nH]c4ccccc34)C2c2ccccn2)c1C` (stereo unspecified)?
Sfp inh: -7.5%; BAZ2B inh: 50.1µM*; G9a block: 7.8%[0.501 µM]; HP1b binding inh: -24.1%; TDP1 block: -2.5%; JMJD2A Tudor: inconclusive

How did COc1cccc(NC(=O)CSc2nc3c([nH]c4ccccc43)c(=O)n2-c2ccccc2)c1 do in these assays?
BAZ2B inh: -3.0%; G9a block: 3.9%[59 µM]; HP1b binding inh: 25.5%[57 µM]; TDP1 block: 7.7%; JMJD2A Tudor: -12.6%

How did O=C1CC(Nc2ccc(N3CCOCC3)cc2)C(=O)N1c1ccccc1F (stereo unspecified) do in these assays?
Sfp inh: 50.1µM*; BAZ2B inh: 4.9%; G9a block: 8.91µM*; HP1b binding inh: -5.1%; TDP1 block: 2.6%; JMJD2A Tudor: inconclusive

How did COc1ccc(CC(=O)NCC(=O)NCc2cc(=O)n(C)c(=O)n2C)cc1 do in these assays?
Sfp inh: 15.2%; BAZ2B inh: -0.7%; G9a block: 8.3%; HP1b binding inh: 35.8%; TDP1 block: 3.2%; JMJD2A Tudor: -11.5%

Results for CC(C)c1noc(-c2ccccc2OCC(=O)Nc2ccc([N+](=O)[O-])cc2)n1 ?
BAZ2B inh: -11.0%; G9a block: inconclusive; HP1b binding inh: 31.4%; TDP1 block: 0.0%; JMJD2A Tudor: -14.9%

What do the screens show for `C=C(C)[C@@H]1CC=C(CO)CC1`?
HP1b binding inh: 18.9%; JMJD2A Tudor: -18.6%

What do the screens show for `COc1ccc(C(=O)N2CCN(Cc3ccc(OC)c(OC)c3)CC2)cc1`?
Sfp inh: -12.3%; BAZ2B inh: inconclusive; G9a block: inconclusive; HP1b binding inh: inconclusive; JMJD2A Tudor: 3.16µM*

What do the screens show for `Cc1ccc(-c2nc(N)s[n+]2-c2ccccc2)cc1`?
Sfp inh: inconclusive; BAZ2B inh: 50.5%; G9a block: 5.01µM*; HP1b binding inh: inconclusive; TDP1 block: 8.5%; JMJD2A Tudor: 28.2µM*

How did COc1cc(C(=O)NCCC(=O)N2CCC3(CC2)NCCc2[nH]cnc23)cc(OC)c1OC do in these assays?
Sfp inh: 15.7%; BAZ2B inh: -14.4%; G9a block: inconclusive; HP1b binding inh: 25.8%; TDP1 block: 4.0%; JMJD2A Tudor: 15.2%

Results for C=CCc1cc(Cl)ccc1OCCNCCOC ?
Sfp inh: -25.7%; BAZ2B inh: 50.1µM*; G9a block: inconclusive; HP1b binding inh: inconclusive; TDP1 block: 5.4%; JMJD2A Tudor: 1µM*

Results for CCOC(=O)c1c(N/N=C/c2cccnc2)n[nH]c1C ?
Sfp inh: -0.9%; BAZ2B inh: -1.2%; G9a block: 70.8µM*; HP1b binding inh: 39.1%; TDP1 block: 1.2%; JMJD2A Tudor: -4.0%

What do the screens show for `Cc1c(Br)c([N+](=O)[O-])nn1CCCC(=O)Nc1sc2c(c1C#N)CCC2`?
Sfp inh: 22.4µM*; BAZ2B inh: inconclusive; G9a block: inconclusive; HP1b binding inh: inconclusive; TDP1 block: 2.3%; JMJD2A Tudor: 50.1µM*

Results for CCCCCC(=O)Nc1cccc(C2=NOC3(C2)C[C@H](C(N)=O)N(C(=O)CC#N)C3)c1 (stereo partly specified) ?
Sfp inh: 7.2%; BAZ2B inh: 56.2µM*; G9a block: inconclusive; TDP1 block: -3.5%

What do the screens show for `Cc1ccc(NC(=O)CSc2nccn2Cc2ccco2)c(C)c1`?
Sfp inh: -7.2%; BAZ2B inh: -37.5%; HP1b binding inh: 16.1%; TDP1 block: 3.7%; JMJD2A Tudor: -2.3%

High-throughput results as filed in PubChem BioAssay.
